HepG2 viability – HepG2 cytotoxicity, counter-screen for TGF-b inhibitors; HepG2 CAGA-GFP viability, ATP luminescence, 18 h; Potency, µM (doses to about 46.1 µM), for the others: at the highest dose activity change, negative = cytotoxicity, usual class: cytotoxic; actives 0.76% (n = 410,000); AID 588856; note: potency is the fitted concentration of half-maximal effect
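HepG2 CAGA-GFP cells (1000/well, DMEM with 1% FBS) received compound, then TGF-beta at 500 pg/mL final, and were incubated 18 hours at 37 degrees C. Viability was read by CellTiter-Glo luminescence. Media-only wells were set as complete cell-killing and DMSO as no toxicity.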
DT40 TDP1 no CPT – qHTS for Inhibitors of human tyrosyl-DNA phosphodiesterase 1 (TDP1): qHTS in cells in absence of CPT; Potency, µM (titrated, usually from 46.2 µM), for the others: at the highest dose activity change, negative = growth inhibition, usual class: inhibitors; actives 15% (n = 420,000); AID 686978, 2013; DT40 Tdp1-/- hTDP1 cells, no CPT, ATP luminescence, 48 h; note: potency is the fitted concentration of half-maximal effect; % is set by controls: 0 for no effect and ±100 for the full control effect; nearly all actives have a fitted effect of over 55% in size
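Growth kinetics read by CellTiter-Glo luminescence after ≥48 hr at 37 °C. Cells: DT40 Tdp1-/- stably carrying human TDP1, 400 per well, compound exposure in the absence of CPT (DMSO vehicle).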
TDP1 block – blocks human tyrosyl-DNA phosphodiesterase 1; Q9NUW8; recombinant TDP1, AlphaScreen DNA substrate cleavage; Potency, µM (top dose mostly 130 µM), inactives show top-dose activity change, negative = inhibition, actives largely listed as inhibitors; actives 0.28% (n = 350,000); note: potency is the fitted concentration of half-maximal effect; % is set by controls: 0 for no effect and ±100 for the full control effect; nearly all actives have a fitted effect of over 40% in size
Target sequence (Q9NUW8 whole entry, looked up): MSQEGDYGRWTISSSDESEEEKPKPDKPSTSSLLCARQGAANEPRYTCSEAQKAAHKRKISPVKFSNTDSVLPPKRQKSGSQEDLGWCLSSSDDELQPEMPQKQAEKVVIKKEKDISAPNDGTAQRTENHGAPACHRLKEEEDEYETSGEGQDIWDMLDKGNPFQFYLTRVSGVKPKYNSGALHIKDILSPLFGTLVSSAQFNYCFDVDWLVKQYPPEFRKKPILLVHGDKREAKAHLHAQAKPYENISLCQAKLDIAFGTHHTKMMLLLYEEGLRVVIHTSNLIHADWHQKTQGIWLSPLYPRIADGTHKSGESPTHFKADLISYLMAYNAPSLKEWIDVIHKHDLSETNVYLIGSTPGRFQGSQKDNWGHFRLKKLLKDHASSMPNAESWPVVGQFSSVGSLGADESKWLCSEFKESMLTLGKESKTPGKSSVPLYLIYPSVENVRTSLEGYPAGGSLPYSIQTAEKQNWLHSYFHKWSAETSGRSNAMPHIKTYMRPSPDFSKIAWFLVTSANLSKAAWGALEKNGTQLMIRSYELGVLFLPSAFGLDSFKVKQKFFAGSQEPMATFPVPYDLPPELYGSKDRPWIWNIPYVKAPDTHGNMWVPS
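E. coli-derived human Tdp1, 1 nM final. Cpd preinc 15 min RT; substrate 15 nM final, 5 min RT; AS bead mix 10 ug/ml final, 10 min RT. Signal loss = tyrosine-FITC cleavage. No-enzyme wells = max signal.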
DT40 TDP1 CPT – DT40-hTDP1 cell growth loss with CPT | actives 12% (n = 420,000) | chicken DT40 Tdp1-/-;hTDP1 cells + 20 nM CPT, ATP luminescence, 48 h | AID 686979 | Potency, µM (top dose mostly 46.2 µM), without a hit: at the highest dose activity change, negative = growth inhibition, usual class: inhibitors; note: potency is the fitted concentration of half-maximal effect; % is set by controls: 0 for no effect and ±100 for the full control effect; nearly all actives have a fitted effect of over 55% in size
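Chicken DT40 Tdp1-/- cells complemented with human TDP1, 400 cells/well, exposed to compounds plus 20 nM camptothecin for at least 48 h at 37 C; viability read as ATP content by CellTiter-Glo luminescence.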
TGFb inhibitor – inhibitors of TGF-b signaling; HepG2 CAGA-GFP TGF-b/SMAD3 reporter, GFP fluorescence, 18 h; TGF-beta stimulated, 500 pg/mL final; Potency, µM (titrated, usually from 46.1 µM), for the others: at the top dose activity, negative = inhibition, actives largely listed as inhibitors; actives 1.2% (n = 410,000); AID 588855; note: potency is the fitted concentration of half-maximal effect; % is set by controls: 0 for no effect and ±100 for the full control effect; nearly all actives have a fitted effect of over 65% in size
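Inhibition was scored as loss of TGF-beta-induced (500 pg/mL final, 18 hours, 37 degrees C) GFP in HEPG2 cells carrying a CAGA-GFP reporter, in DMEM with 1% FBS. Well GFP was summed per cell; Activity was normalised to unstimulated and stimulated DMSO wells, then concentration-response fitting.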
IL1B secr inh – blocks inflammasome-driven IL-1 beta release; THP-1 LPS/ATP IL-1B secretion, AlphaLISA, 16 h; active compounds read low; activity change, % at 57.5 µM; actives 4.7% (n = 360,000); in the data active = activity change below about -50%; inconclusive = mostly about -30% to -49%; note: % is set by controls: 0 for no effect and ±100 for the full control effect
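THP-1 cells pretreated 1 hr with compounds (up to 57.5 uM final), then stimulated with LPS (250 ng/mL final) plus ATP (1.25 mM final); secreted IL-1B measured by AlphaLISA after 16 hr, decreased signal indicating inhibition.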
* = called active by the depositor; i = inactive; ? = inconclusive; / = no result shown; [ ] = remark or other dose. Compounds with a hit are over-represented: about 18% of the library has one in this group of screens. Unless noted, calls come from the whole dose curve; as a rule, active = well fitted curve in the direction sought with a large enough effect; inconclusive = small, poorly fitted or top-dose-only effect, or another doubt; inactive = no such curve, though single readings can be large; an effect the other way counts as inactive or inconclusive.

SMILES	HepG2 viability	DT40 TDP1 no CPT	TDP1 block	DT40 TDP1 CPT	TGFb inhibitor	IL1B secr inh
CC(C)(C)NC(=O)C[C@H]1C[C@H](C(=O)N2CCCCC2)[C@@]2(CCc3ccccc3)c3[nH]c4ccc(Cl)cc4c3CCN2C1=O	-7%	?	1%[56.1 µM]	?	-10%	-4
Cn1c(=O)oc2cc(S(=O)(=O)Nc3ccc(Cl)cc3)ccc21	-1%	-24%	/	-27%	9%	16
COc1cc(-c2cc(C(=O)Nc3cccc(C(C)=O)c3)c3ccccc3n2)cc(OC)c1OC	-7%	?	/	6.5µM*	8%	-19
Cc1nn2c(=O)cc(COC(=O)c3cccc(NC(=O)c4ccc(F)cc4)c3)nc2s1	0%	10µM*	4%	12µM*	?	/
Cn1cc(CN2CCC(C3(c4ccccn4)NC(=O)N(CC4CCCO4)C3=O)CC2)c2ccccc21 (stereo not drawn)	/	-20%	/	?	/	/
Cc1ccc2ccc[n+](Cc3ccccc3)c2c1	-3%	9.2µM*	1%	16µM*	-23%	20
COc1cc(SC)ccc1C(=O)NCc1ccccc1	-15%	-26%	2%	-18%	-1%	-24
COc1ccc(-c2csc(NC(=S)NC(=O)c3ccc4ccccc4c3)n2)cc1OC	-6%	?	/	?	1%	11
Nc1nnc(SCC(=O)Nc2cccc(S(=O)(=O)N3CCCCC3)c2)s1	0%	?	2%	-17%	-8%	-1
O=C(c1cccs1)N1CCN(C(=O)c2cccs2)C1=S	-50%	5.8µM*	/	5.8µM*	6.3µM*	-95*
Cc1ccc(C2C(C(=O)c3sc(C)nc3C)=C(O)C(=O)N2CCCN(C)C)o1 (stereo not drawn)	/	/	1%	/	/	/
FC(F)(F)Sc1ccc(NC(=S)NCc2ccccc2)cc1	-125%	21µM*	-3%	?	?	-88*
OCC[C@H]1C[C@H](O)[C@@H](O)[C@]2(CCc3ccccc3CO2)O1	0%	-1%	-3%	5%	-10%	35
CN(Cc1ccccc1F)c1nc(-c2cccnc2)nc2ccccc12	-2%	?	2%	21µM*	-18%	-76*
COc1ccc(Cl)cc1NC(=O)CSc1c2c(nc3ccccc13)CCC2	-37%	16µM*	0%	21µM*	?	/
Cc1ccccc1OCCCCn1c(CO)nc2ccccc21	-25%	10µM*	3%	9.2µM*	-6%	-21
COc1ccc(-c2cnc3c(NC(C)=O)cc(-c4ccsc4)cn23)cc1OC	-21%	21µM*	/	16µM*	8%	?
Cc1c(C(=O)OC2CCCCCC2)[nH]c2c1C(=O)CC(c1ccccc1)C2 (stereo not drawn)	3%	3.7µM*	2%	3.3µM*	0%	/
CCOC(=O)c1ccc(S(=O)(=O)Nc2cc(S(=O)(=O)N3CCOCC3)ccc2O)cc1	-4%	?	5%	?	-21%	12
Cc1ccc(-n2c(SCC(=O)NCC3CCCO3)nc3n[nH]c(C)c3c2=N)cc1Cl (stereo not drawn)	-2%	9.2µM*	6%	9.2µM*	?	-18
CCOC(=O)c1[nH]c(C)c(C(=O)c2cc(F)ccc2F)c1C	-29%	0.82µM*	1%	0.82µM*	-19%	54
CCCCn1nnnc1C(c1cccs1)N1CCN(C/C=C/c2ccccc2)CC1 (stereo not drawn)	-15%	23µM*	/	21µM*	?	0
CN(C)CCN1CCN(C2CN(CCc3ccccc3)S(=O)(=O)C2)CC1 (stereo not drawn)	3%	?	/	-3%	?	27
CCCN1C2=NCCN2c2cc(C)c(C)cc21	2%	23µM*	2%	-27%	-3%	0
COC(=O)[C@H](CC(C)C)NC(=O)c1ccc(NC[C@@H](N)CS)cc1-c1cccc2ccccc12	/	/	28%	/	/	/
SMILES	HepG2 viability	DT40 TDP1 no CPT	TDP1 block	DT40 TDP1 CPT	TGFb inhibitor	IL1B secr inh
Cn1c(N2CCN(C(=O)NCc3ccccc3)CC2)nc2ccccc21	-34%	-21%	0%	?	14%	-3
CSc1nn2c(C(F)(F)F)cc(C(F)(F)F)nc2c1C(=O)O	13%	11%	0%	20%	-10%	19
Cc1ccc(O)c(C(CC(=O)NC2CCCCC2)c2ccccc2)c1 (stereo not drawn)	-12%	23µM*	1%	-67%	10%	?
CCOC(=O)c1cc(OC(=O)c2cccc(F)c2)n(-c2ccccc2)n1	-8%	/	-2%	/	0%	/
O=C(O)c1cc(Cl)cc(Cl)c1	/	/	5%	/	/	/
CCSC(=S)Nc1c(C)n(C)n(-c2ccccc2)c1=O	-22%	-24%	8%	-28%	8%	-20
O=C(O)CC(CN1C(=O)c2ccccc2C1=O)c1ccccc1 (stereo not drawn)	10%	1%	/	-1%	3%	29
O=C(Nc1ccc2nn(-c3ccccc3)nc2c1)c1cc2ccccc2o1	-27%	15µM*	-3%[12.3 µM]	?	-9%	/
O=[N+]([O-])c1cccc(COc2ccccc2CN2CCCCC2)c1	-5%	?	/	?	12%	-20
CN(C)c1ccc(-c2nnn(CC(=O)Nc3ccccc3N3CCOCC3)n2)cc1	-4%	?	12%	?	7%	-77*
C=CCOc1ccc(/C=C/C(=O)OCC(=O)NCC(=O)Nc2c(C)cc(C)cc2C)cc1	6%	-12%	-5%	-23%	0%	9

Source: PubChem (National Center for Advancing Translational Sciences (NCATS))
